In PubChem BioAssay AID504651 (National Center for Advancing Translational Sciences (NCATS), 2011) one finds potentiation data, which are given here for 52 molecules.

Screen size: about 360,000 compounds; about 130 (0.036%) were called active. Rule as the data show it: active = potentiation above about 30%; inactive = the rest. Many of the other results were omitted from the sample, so actives are more common in it than they were.

The target of the test is D(1A) dopamine receptor (Homo sapiens) (UniProt P21728). Description: Potentiators of Human D1 Dopamine Receptor: qHTS. Also: 0% is about no effect. The conditions noted are these: HEK293 TREx D1 cells, calcium flux, dopamine EC20 potentiation; at 10 µM; hits give high values.
Sequence of D(1A) dopamine receptor (Homo sapiens) (P21728 whole entry, looked up): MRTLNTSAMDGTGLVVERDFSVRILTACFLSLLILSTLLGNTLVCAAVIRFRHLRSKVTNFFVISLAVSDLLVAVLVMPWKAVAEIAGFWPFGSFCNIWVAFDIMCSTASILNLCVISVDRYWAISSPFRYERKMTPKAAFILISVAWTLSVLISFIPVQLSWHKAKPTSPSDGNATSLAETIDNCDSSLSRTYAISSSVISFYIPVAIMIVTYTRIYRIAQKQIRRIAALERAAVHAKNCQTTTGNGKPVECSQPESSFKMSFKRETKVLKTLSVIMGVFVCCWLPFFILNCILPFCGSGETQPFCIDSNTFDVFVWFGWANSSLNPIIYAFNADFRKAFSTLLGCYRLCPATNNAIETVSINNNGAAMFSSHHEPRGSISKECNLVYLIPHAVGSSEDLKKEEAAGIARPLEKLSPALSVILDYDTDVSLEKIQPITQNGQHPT
For the molecule `Cc1cccc(NC(=O)C2CCCN2S(=O)(=O)c2cccc3nsnc23)c1C` (configuration not stated), the potentiation was -2.95% (inactive).

On to `N#Cc1nc(Nc2cc(F)cc(Cl)c2)nc(NC2CCCC2)n1`, for which the potentiation is -0.2% (inactive). Then `CCc1ccc(CN(Cc2ccco2)C(=O)c2ccccc2Cl)cc1`, with -2.55% (inactive); and `COc1cccc(C(=O)NC2CCN(C#N)CC2)c1`, with -6.95% (inactive); and `Nn1c(SCC(=O)NC(=O)NC2CCCC2)nnc1-c1ccccc1F`, with -9.3% (inactive). As to `CCN1CCN(CCCNC(=O)c2cnn(-c3ccc(C)cc3C)c2C2CCN(C(=O)OC(C)(C)C)CC2)CC1`, the potentiation is -2.55% (inactive).

With `COc1cc(-c2cc3n(C)c(C)c(CCC(=O)Nc4ccc(F)cc4)c(=O)n3n2)cc(OC)c1OC`, the potentiation is 0.6% (inactive).

Turning to `CC(NC(=O)c1cc(Sc2ccc(F)cc2F)nc2ccccc12)c1ccccc1` (configuration not stated), the potentiation is -2.8% (inactive).

For the molecule `COc1ccc(CCNc2nc(-c3ccc(F)cc3)cc(C(F)(F)F)n2)cc1OC`, the potentiation was 3.1% (inactive). Consider `Brc1ccc(C2CC(c3ccccc3)=Nc3ccccc3N2)cc1` (configuration not stated), for which the potentiation is -5.6% (inactive). Take `COc1ccc([N+](=O)[O-])cc1-c1nc2ccccc2nc1-c1ccccc1`: the potentiation was 30.4% (active). For the molecule `COc1ccccc1N1CCN(CCCNC(=O)c2cnn(-c3ccccc3Cl)c2C2CCN(C(=O)OC(C)(C)C)CC2)CC1`, the potentiation is -8.55% (inactive).

As for `O=S(=O)(c1ccc2c(c1)OCCO2)N1CCN(S(=O)(=O)c2cc(F)ccc2F)CC1`, the potentiation was -0.7% (inactive). Under `CCCOc1ccc(NC(=O)CC2C(=O)N(c3ccccc3)C(=O)N2Cc2ccco2)cc1` (configuration not stated) stands -2.9% (inactive). Under `Cc1cccc(Cn2c(=O)n(CCC(=O)NCCc3ccc(Cl)cc3)c(=O)c3sccc32)c1` stands 0.55% (inactive); under `Cc1ccc2ccc3c(c2n1)NS(=O)(=O)c1ccccc1-3`, 1.45% (inactive); under `O=C(CNC(=O)c1ccccc1)OC(C(=O)Nc1cc([N+](=O)[O-])ccc1F)c1ccccc1` (configuration not stated), 5.6% (inactive). Under `CCOc1cc(C2c3c(-c4ccc(Br)cc4)n[nH]c3C(=O)N2c2ccc(Cl)cc2)ccc1O` (configuration not stated) stands 1.25% (inactive). Regarding `CC(C)NC(=O)NC(=O)CSc1nnc(-c2ccccc2F)n1N`, the potentiation is 35% (active). Turning to `O=c1c(NCc2cccs2)nccn1-c1ccccc1`, the potentiation was 0.1% (inactive).

Take `CCc1ccc(S(=O)(=O)c2nnn3c2nc(N2CCN(CC)CC2)c2sccc23)cc1`: the potentiation is 1.1% (inactive). On to `Cc1ccc(C)c(CNC(=O)c2cc3ccccn3n2)c1`, for which the potentiation is -6.6% (inactive). Then `O=C(CCS(=O)(=O)c1ccccc1)N(Cc1cccnc1)c1nc2c(F)cccc2s1`, with -1.7% (inactive); and `O=C(CNC(=O)c1ccc(Cl)c(C(F)(F)F)c1)OC(C(=O)Nc1cc(C(F)(F)F)ccc1Cl)c1ccccc1` (configuration not stated), with 1.3% (inactive). Then `O=C(CSc1nccn1Cc1ccc(Cl)cc1)NCc1ccccc1`, with 0.3% (inactive); and `CC(=O)Nc1cccc(NC(=O)CSc2cn(CC(=O)N3CCCC3)c3ccccc23)c1`, with -2.85% (inactive).

`CCCCCn1c(=O)[nH]c2cc(C(=O)Nc3cc(C)cc(C)c3)ccc2c1=O`: the potentiation is 1.1% (inactive). Then `Cc1ccc(C(=O)NC2CCN(C#N)CC2)cc1`, with -6.15% (inactive); and `Cc1ccc(CCNC(=O)Cn2c(-c3cccs3)cc3cc(F)ccc32)cc1`, with -3.65% (inactive); and `CN(C(=O)c1ccc2c(c1)N(Cc1cccc(Cl)c1)C(=O)c1ccccc1S2=O)C1CCCCC1` (configuration not stated), with 0.2% (inactive).

For the molecule `Cc1cc(C)c2oc(C(=O)Nc3c(C(=O)Nc4ccccc4)oc4ccccc34)cc(=O)c2c1`, the potentiation was 0.8% (inactive). Turning to `COc1cccc(NC(=O)N(Cc2cn(C)c3ccccc23)C2CCCCCC2)c1`, the potentiation is 1.8% (inactive).

For `Cc1ccc(-c2cc(C(=O)Oc3ccccc3Cl)no2)cc1C`, the potentiation is 0.6% (inactive). Then `Brc1ccc2c(c1)NC(c1cccnc1)=NC(c1ccccc1)=N2`, with 35.8% (active).

Take `COCCNC(=O)c1ccc2c(c1)N=C(C)c1cc(C)ccc1S2`: the potentiation is 0.1% (inactive). On to `Cc1ccc(C2CCN(C(=O)c3cnn(-c4ccccc4Cl)c3C3CCN(C(=O)OC(C)(C)C)CC3)C2)cc1` (configuration not stated), for which the potentiation is 2% (inactive). Under `CCCN1CCN(CCCNC(=O)c2ccc3nc(Cc4ccccc4)oc3c2)CC1` stands -0.6% (inactive); under `Cc1ccc(CNC(=O)Cn2c(=O)ccc3cc(S(=O)(=O)N4CCCC4)ccc32)cc1`, -0.25% (inactive). Under `COc1ccc2[nH]c3c(c2c1)CCN(C(=O)CCC1CCCC1)C3c1ccc(F)cc1` (configuration not stated) stands -2.5% (inactive); under `CCOC(=O)Cn1c(=O)n(-c2ccccc2OC)c2nc(-c3cccc(F)c3)nc(C(N)=O)c21`, -1.3% (inactive). For the molecule `CCCCN(CC)CCCNC(=O)Cn1ncc2c([nH]c3ccc(C)cc32)c1=O`, the potentiation was 1.4% (inactive). Regarding `Cc1cc(NS(=O)(=O)c2ccc3oc(=O)c4ncn(C)c4c3c2)ccc1Br`, the potentiation was -5.95% (inactive). Then `COc1ccc(N2C(=O)CS(=O)(=O)C23C(=O)N(Cc2ccc(C)cc2)c2ccccc23)cc1Cl` (configuration not stated), with -6.6% (inactive); and `COc1ccc2c(Sc3ccc(C)cc3)c(C(=O)NC(C)c3ccccc3)[nH]c2c1` (configuration not stated), with -3.25% (inactive); and `Cc1ccc(-c2cc(N)n(Cc3cccc(Cl)c3)n2)cc1`, with -4.4% (inactive).

Turning to `Cc1ccc(Cl)cc1N1CCN(C(=O)CN2C(=O)COc3ccc(S(=O)(=O)N4CCOCC4)cc32)CC1`, the potentiation is 4.75% (inactive). For the molecule `COc1ccc(C2C3=C(CCCC3=O)N(CC(=O)O)C3=C2C(=O)CCC3)cc1`, the potentiation was 1% (inactive).

Consider `CCCC(=O)Nc1cc(C(=O)NCc2ccc(OC)cc2)ccc1S(=O)(=O)c1ccc(Cl)cc1`, for which the potentiation is -6.15% (inactive). Then `N#CN1CCC(NC(=O)c2ccc(F)cc2)CC1`, with -0.05% (inactive); and `CN=C1S/C(=C\c2ccc(Sc3ccc(Cl)cc3)o2)C(=O)N1C`, with 5.08% (inactive).

As for `CCOC(=O)c1cccc(NC(=O)c2cc(CN3CCCC3)on2)c1`, the potentiation is -7.25% (inactive). Then `O=C(Cn1cc(SCc2cccc(Cl)c2)c2ccccc21)N1CCCCC1`, with -2.05% (inactive).
